The structures appear in SMILES notation. Activity calls are given as the source filed them.

The nature of assay [1]: E. coli DRC41 culture turbidity changes, primary screen, E. coli filamentation inducer project, strain DRC41, OD650, 48 h (AID 1152).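 Note: E. coli MC1000 strain DRC41 lacking acrAB efflux pump and sulA.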 As to conditions: E. coli DRC41 (acrAB sulA), higher = more signal, called active from +8 up or from −8 down.
The nature of assay [2]: small-molecule binders of probe aLefty1, primary screen, biochemical, small-molecule microarray, 635/667 nm fluorescence (AID 1153).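 Note: score merges spot fluorescence with signal-to-noise ratio from the scanned slide images.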 Conditions: higher = more signal.
Assay [3] is described as follows: PSAC antagonists in infected red cells, primary screen, cell-based, P. falciparum Indochina, OD700, 1 h (AID 1154). As to conditions: P. falciparum Indochina infected RBC osmotic lysis, higher = more signal, called active from +8 up or from −8 down.
Assay [4] in a line: PSAC antagonists in infected red cells, primary screen, cell-based, P. falciparum Indochina, OD700, 2 h (AID 1155).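 Note: lysis reports solute entry through the parasite surface anion channel PSAC; channel blockers reduce lysis of infected cells.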 Conditions: P. falciparum Indochina infected erythrocytes, osmotic lysis OD700; higher = more signal, called active from +8 up or from −8 down.
Assay [5] in a line: osmotic lysis modulators in infected erythrocytes, primary screen, PSAC antagonist project, cell-based, P. falciparum Indochina, OD700, 3 h (AID 1156). Conditions: higher = more signal, called active from +8 up or from −8 down.
Assay [6] can be described thus: PSAC antagonists in infected red cells, primary screen, cell-based, P. falciparum Indochina, OD700, 18 h (AID 1157). As to conditions: P. falciparum Indochina infected erythrocytes, osmotic lysis OD700, 18 h; higher = more signal, called active from +8 up or from −8 down.
A short description of assay [7]: modulators of S6 phosphorylation in cells, primary screen, cell-based, A549, cytoblot, luminescence, serum-stimulated (AID 1158).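 Note: serum-stimulated A549 lung adenocarcinoma cells; signal is phosphorylated S6 detected by cytoblot immunostaining with HRP secondary.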 Conditions: A549 phospho-S6 cytoblot, 5 h, higher = more signal.
Assay [8] addresses NADPH oxidase 2 (Homo sapiens) (UniProt P04839). Nature of the assay: NOX2-dependent H2O2 signal modulators, primary screen, NOX inhibitor project, cell-based, HEK293-NOX2, PMA-stimulated, Amplex Red fluorescence (AID 1159). Note: test concentration not given here. As to conditions: 45 min, higher = more signal, called active from +8 up or from −8 down.
Assay [9] deals with NADPH oxidase 4 (Homo sapiens) (UniProt Q9NPH5). Nature of the assay: NOX4-dependent H2O2 signal modulators, primary screen, NOX inhibitor project, cell-based, HEK293-NOX4, tetracycline-induced, Amplex Red fluorescence (AID 1160). As to conditions: 45 min, higher = more signal, called active from +8 up or from −8 down.
NADPH oxidase 4 (Homo sapiens), sequence (Q9NPH5 whole entry, looked up): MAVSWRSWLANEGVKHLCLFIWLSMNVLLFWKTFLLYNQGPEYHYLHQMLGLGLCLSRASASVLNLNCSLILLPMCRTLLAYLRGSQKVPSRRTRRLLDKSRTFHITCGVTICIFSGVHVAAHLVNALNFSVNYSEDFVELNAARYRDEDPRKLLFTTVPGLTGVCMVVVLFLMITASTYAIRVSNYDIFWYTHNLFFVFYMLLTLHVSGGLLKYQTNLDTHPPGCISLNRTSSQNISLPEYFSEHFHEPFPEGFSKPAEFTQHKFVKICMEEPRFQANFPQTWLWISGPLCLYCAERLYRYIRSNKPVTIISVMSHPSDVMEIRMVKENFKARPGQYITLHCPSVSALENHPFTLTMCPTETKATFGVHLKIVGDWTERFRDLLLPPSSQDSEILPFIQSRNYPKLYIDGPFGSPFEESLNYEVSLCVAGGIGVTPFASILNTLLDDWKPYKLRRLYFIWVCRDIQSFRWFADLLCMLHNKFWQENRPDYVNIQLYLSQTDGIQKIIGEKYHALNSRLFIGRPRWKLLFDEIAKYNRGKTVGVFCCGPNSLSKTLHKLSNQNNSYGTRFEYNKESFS
For assay [10], the target named is NADPH oxidase 5 (Homo sapiens) (UniProt Q96PH1). Nature of the assay: NOX5-dependent H2O2 signal modulators, primary screen, NOX inhibitor project, cell-based, HEK293-NOX5, Amplex Red fluorescence (AID 1161). Conditions: HEK293-NOX5, ionomycin, 45 min, higher = more signal.
NADPH oxidase 5 (Homo sapiens), sequence (Q96PH1 whole entry, looked up): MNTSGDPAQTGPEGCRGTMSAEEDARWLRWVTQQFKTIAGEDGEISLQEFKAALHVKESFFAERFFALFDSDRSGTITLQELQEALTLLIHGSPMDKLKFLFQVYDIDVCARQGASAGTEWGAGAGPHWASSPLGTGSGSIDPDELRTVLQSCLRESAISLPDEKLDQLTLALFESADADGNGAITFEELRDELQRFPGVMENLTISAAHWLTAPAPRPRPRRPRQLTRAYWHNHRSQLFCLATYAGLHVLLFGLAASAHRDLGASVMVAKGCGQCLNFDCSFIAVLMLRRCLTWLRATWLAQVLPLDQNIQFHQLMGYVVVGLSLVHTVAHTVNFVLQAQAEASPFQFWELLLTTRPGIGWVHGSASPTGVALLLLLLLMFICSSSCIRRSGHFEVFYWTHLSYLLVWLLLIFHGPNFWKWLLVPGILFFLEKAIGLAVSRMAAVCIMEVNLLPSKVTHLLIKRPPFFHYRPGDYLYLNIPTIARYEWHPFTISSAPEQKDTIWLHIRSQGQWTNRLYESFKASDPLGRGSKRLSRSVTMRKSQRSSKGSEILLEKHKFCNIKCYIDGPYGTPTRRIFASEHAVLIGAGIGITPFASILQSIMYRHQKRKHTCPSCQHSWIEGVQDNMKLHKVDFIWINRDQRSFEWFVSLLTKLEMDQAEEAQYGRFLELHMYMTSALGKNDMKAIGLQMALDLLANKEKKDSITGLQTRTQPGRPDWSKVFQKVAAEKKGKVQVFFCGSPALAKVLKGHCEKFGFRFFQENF
A short description of assay [11]: A549 cell viability effects, profiling panel, calcein-AM fluorescence, 48 h, basal (AID 1162). Note: test concentration not given here. Conditions: higher = more signal.
Assay [12] in a line: adipocyte viability effects, profiling panel, cell-based, 3T3-L1 adipocytes, calcein-AM fluorescence, 48 h, basal (AID 1163). Note: test concentration not given here. Conditions: 3T3-L1 adipocytes viability, higher = more signal.
The nature of assay [13]: HepG2 cell viability effects, profiling panel, calcein-AM fluorescence, 48 h, basal (AID 1164). Note: test concentration not given here. As to conditions: higher = more signal.
The nature of assay [14]: MM1S cell viability effects, profiling panel, calcein-AM fluorescence, 48 h, basal (AID 1165).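 Note: viability of MM1S multiple myeloma cells under basal unstimulated conditions; test concentration not given here.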 Conditions: higher = more signal.
The nature of assay [15]: basal RPMI8226 viability, no added stimulus, profiling panel, cell-based, calcein-AM fluorescence, 48 h, PK04 Diversity Set (AID 1166).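 Note: cells grown under basal conditions without added stimulus; test concentration not given here.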 As to conditions: RPMI8226 myeloma viability, higher = more signal.
A short description of assay [16]: basal HepG2 mitochondrial membrane potential changes, profiling panel, cell-based, JC-1 fluorescence, 24 h, 100 nL compound (AID 1167). Note: test concentration not given here. Conditions: higher = more signal.
Assay [17] can be described thus: basal 3T3-L1 adipocyte mitochondrial potential changes, profiling panel, cell-based, JC-1 fluorescence, 3T3-L1 adipocytes, 24 h, 100 nL compound (AID 1168). Note: test concentration not given here. Conditions: JC-1 mitochondrial fluorescence, higher = more signal, called active from +8 up or from −8 down.
Assay [18] in a line: basal RPMI8226 mitochondrial membrane potential changes, profiling panel, cell-based, JC-1 fluorescence, 24 h, 100 nL compound (AID 1169). Note: test concentration not given here. Conditions: RPMI8226 myeloma, JC-1 mitochondrial potential fluorescence, higher = more signal.
Assay [19] can be described thus: basal MM1S mitochondrial membrane potential changes, profiling panel, cell-based, JC-1 fluorescence, 24 h, 100 nL compound (AID 1170). Note: test concentration not given here. Conditions: higher = more signal.
A short description of assay [20]: A549 lung cancer cell viability effects, profiling panel, resazurin fluorescence, 24 h, PK04 Diversity Set (AID 1171). Note: test concentration not given here. Conditions: higher = more signal, called active from +8 up or from −8 down.

NADPH oxidase 2 (Homo sapiens), sequence (P04839 whole entry, looked up): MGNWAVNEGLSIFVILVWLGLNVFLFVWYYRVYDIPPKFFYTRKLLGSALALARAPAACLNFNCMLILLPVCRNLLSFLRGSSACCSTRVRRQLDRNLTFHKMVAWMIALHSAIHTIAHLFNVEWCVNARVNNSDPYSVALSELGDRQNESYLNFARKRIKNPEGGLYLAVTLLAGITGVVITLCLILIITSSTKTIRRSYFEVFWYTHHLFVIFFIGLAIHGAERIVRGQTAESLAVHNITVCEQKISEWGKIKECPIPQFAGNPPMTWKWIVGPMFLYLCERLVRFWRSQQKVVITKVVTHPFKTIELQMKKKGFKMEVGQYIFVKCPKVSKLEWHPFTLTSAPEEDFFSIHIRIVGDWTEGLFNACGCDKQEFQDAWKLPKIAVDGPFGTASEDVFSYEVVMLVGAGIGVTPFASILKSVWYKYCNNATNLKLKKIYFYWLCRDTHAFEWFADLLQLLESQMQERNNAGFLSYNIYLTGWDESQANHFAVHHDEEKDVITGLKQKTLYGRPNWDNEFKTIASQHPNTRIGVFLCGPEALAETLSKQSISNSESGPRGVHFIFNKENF

In the case of `O=C1OCCC=C[C@H]2OC34C=CCN(c5ccc(Cl)cc5)C(=O)[C@H]3N(CCO)C(=O)[C@@H]4C12` (stereo not given in full), the z-score in assay [1] was -0.232 (inactive); in assay [3], 0.773 (inactive); in assay [4], 0.183 (inactive); in assay [5] it was 0.766 (inactive); in assay [6], 0.355 (inactive); in assay [7], -0.509. In addition, the z-score in [8] is 1.69 (inactive); in assay [9], -0.0621 (inactive); in [10], 1.48; in assay [11] it was -0.384; in assay [12] it was 0.0844; in [13] it was 0.0509. Also, the z-score is 0.739 in assay [14]; -0.165 in assay [15]; -0.28 in assay [16]; 0.296 (inactive) in [17]; 0.0137 in assay [18]; 1.29 in assay [19]. Moreover, the z-score in assay [20] is 0.519 (inactive). Further, the composite z-score in assay [2] was -0.0501.

`CN(C)CCCC[C@@H]1NC(=O)[C@@H]2C[C@H](C(=O)NCCCCCCNC(=O)CS)[C@H](c3cccc(OCCO)c3)N2C1=O`: the z-score in assay [1] was -0.0099 (inactive); in assay [3], 3.24 (inactive); in [4], 0.681 (inactive); in [5], -0.0935 (inactive); in assay [6], 0.496 (inactive); in [7] it was 1.91. Besides, the z-score in [8] was 2.03 (inactive); in [9], 0.84 (inactive); in assay [10], 1.84; in assay [11] it was -0.335; in assay [12] it was -0.668; in assay [13], 1.27. Besides, the z-score in assay [14] is 0.843; in [15], 0.405; in assay [16], 1.6; in assay [17], 0.252 (inactive); in assay [18], -0.666; in [19] it was -0.871. For the same compound, in assay [20], the z-score is -0.643 (inactive). In assay [2], this compound displayed a composite z-score of -0.416.

Take `COC(=O)[C@@]1(Cc2ccc(F)cc2)[C@H]2c3cc(C(=O)N(C)C)n(CCO)c3C[C@H]2CN1C(=O)c1ccccc1`: the z-score in [1] is -0.285 (inactive); in assay [3], 0.0154 (inactive); in [4] it was -0.687 (inactive); in assay [5] it was -1.25 (inactive); in [6] it was -1.27 (inactive); in assay [7], 1.8. Further, the z-score in [8] was 0.254 (inactive); in [9], 1.68 (inactive); in [10], -2.18; in [11] it was -0.371; in [12], -0.173; in assay [13], 0.318. For the same compound, the z-score is 0.563 in assay [14]; 0.382 in [15]; -2.03 in assay [16]; -0.453 (inactive) in assay [17]; 0.161 in assay [18]; 0.243 in assay [19]. The z-score in assay [20] is -1.59 (inactive). In [2], the composite z-score was found to be 0.0774.

Turning to `CCC[C@@H]1[C@@H](Sc2ccccc2)[C@@H](C(=O)O)[C@H](c2ccc(C)cc2)N1S(=O)(=O)c1ccc(C)cc1`, the z-score in assay [1] is 0.086 (inactive); in assay [3], 1.44 (inactive); in [4], 0.495 (inactive); in [5] it was -0.892 (inactive); in assay [6] it was 1 (inactive); in [7], -0.0334. For the same compound, the z-score in assay [8] is 1.82 (inactive); in [9], 0.872 (inactive); in [10], 1.27; in assay [11], -0.861; in [12] it was -0.571; in assay [13] it was 0.699. Also, the z-score in assay [14] is 0.116; in [15], -2.59; in assay [16], -0.772; in assay [17], 1.41 (inactive); in assay [18], -0.134; in [19] it was -1.64. The z-score in assay [20] is -0.856 (inactive). This compound also displayed a composite z-score in assay [2] of 0.0531.

On to `COCCCN1C(=O)[C@@]2(Cc3ccccc31)c1ccccc1C(=O)N(Cc1ccccc1OC)[C@H]2c1ccc(CO)cc1`, for which the z-score is 0.168 (inactive) in assay [1]; 0.883 (inactive) in assay [3]; 0.216 (inactive) in assay [4]; 0.0049 (inactive) in assay [5]; -0.185 (inactive) in assay [6]; 0.592 in [7]. Besides, the z-score is 0.0278 (inactive) in assay [8]; 0.545 (inactive) in [9]; 1.41 in assay [10]; -0.609 in [11]; 1.12 in assay [12]; -0.95 in assay [13]. In addition, the z-score in assay [14] was -0.492; in [15], -0.452; in [16], -0.499; in assay [17], -0.722 (inactive); in assay [18], 0.695; in [19] it was -0.0862. Further, the z-score in [20] is -0.458 (inactive). Also, the composite z-score in assay [2] was 0.193.

Turning to `CC(C)C[C@@H]1NC(=O)[C@@H]2C[C@H](C(=O)O)[C@H](c3ccc(O)cc3)N2C1=O`, the z-score in assay [1] is 2.59 (inactive); in assay [3], 4.56 (inactive); in [4], 0.677 (inactive); in assay [5] it was -0.641 (inactive); in assay [6] it was 0.179 (inactive); in assay [7], 1.09. Further, the z-score in [8] is 0.304 (inactive); in [9], 0.398 (inactive); in assay [10], -0.107; in [11], 0.704; in [12] it was 0.37; in assay [13] it was 0.285. Also, the z-score in assay [14] was -1.32; in assay [15] it was 0.126; in assay [16], 0.962; in [17], -0.773 (inactive); in [18], -0.49; in assay [19], 0.3. Also, in assay [20], the z-score is 1.64 (inactive). The composite z-score in [2] was determined as 0.013.

In the case of `NC(=O)[C@@]1(CCS(=O)(=O)c2ccccc2)COC(c2ccc(OCCCO)cc2)=N1`, the z-score is 1.05 (inactive) in [1]; 22.1 (active) in assay [3]; 4.56 (inactive) in assay [4]; 0.815 (inactive) in assay [5]; 0.939 (inactive) in assay [6]; -0.192 in [7]. The z-score was -2.33 (inactive) in assay [8]; -0.383 (inactive) in assay [9]; -0.124 in [10]; -0.339 in assay [11]; -0.519 in [12]; 0.344 in assay [13]. For the same compound, the z-score in [14] is -0.0256; in [15] it was 0.458; in [16] it was -0.522; in assay [17], -0.762 (inactive); in assay [18], -0.436; in assay [19], -0.942. For the same compound, in assay [20], the z-score is -0.721 (inactive). This compound also yielded a composite z-score in assay [2] of 0.281.

On to `C=C(COC)C(=O)CC[C@@H](OC(=O)c1cccnc1)c1cccc(OCCO)c1`, for which the z-score in assay [1] was 0.857 (inactive); in [3], 13.9 (active); in [4] it was 1.86 (inactive); in assay [5], 1.21 (inactive); in assay [6], 0.454 (inactive); in assay [7], 0.28. In addition, the z-score is -3.15 (inactive) in assay [8]; -0.703 (inactive) in assay [9]; -1.33 in assay [10]; -0.0547 in [11]; 0.627 in assay [12]; -0.714 in assay [13]. The z-score in assay [14] is -3.31; in assay [15], -1.71; in assay [16] it was 0.082; in assay [17], 0.195 (inactive); in [18], -0.26; in [19], -1.78. Besides, the z-score in assay [20] was 0.9 (inactive). In addition, the composite z-score in assay [2] worked out at 0.571.

As for `Cc1c(-c2ccc(-c3ccc(Cl)c(Cl)c3)o2)nc(-c2ccccc2)c2c1CO[Si]2(C(C)C)C(C)C`, the z-score is -1.3 (inactive) in assay [1]; 0.311 (inactive) in assay [3]; -0.267 (inactive) in assay [4]; -0.803 (inactive) in [5]; -0.944 (inactive) in assay [6]; -0.298 in [7]. The z-score in [8] was -0.545 (inactive); in assay [9], 0.0324 (inactive); in assay [10], -0.237; in assay [11], -0.719; in assay [12] it was -0.527; in [13] it was 0.0118. For the same compound, the z-score in [14] is -3.01; in assay [15] it was -3.96; in [16], -1.38; in assay [17], -0.313 (inactive); in assay [18], -0.933; in assay [19], -1.66. In [20], the z-score was 0.525 (inactive). The compound also had a composite z-score in [2] of -0.101.
